# Laboratory results from PubChem BioAssay (NCI).
# Where “and” joins values, the source holds several entries; their conditions need not be identical. Equal entries are not always repeated. The panel holds about 83,000 compounds, 20% with a hit somewhere; the sample as a whole holds those more often.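 Treatment: one concentration, 48 hours, 96-well format. Scoring: percent growth, with anything below 10 considered active.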 A number with no mark means an inactive call. Calls of active or inactive are those of the source.
# Tested on: MDA-MB-468 breast
# Assay: NCI-60 one-dose screen, 48 h (100 = growth as untreated, 0 = no growth, -100 = all killed)
# Conditions: 10 µM unless noted
row,Structure (SMILES),growth
1,Cc1cc2c(C(C)C)c(O)c(O)c(C=NCCCCCCC(=O)O)c2c(O)c1-c1c(C)cc2c(C(C)C)c(O)c(O)c(C=NCCCCCCC(=O)O)c2c1O,30.4%
2,CCCCC(CCc1ccccn1)C(=O)c1ccccc1 (stereo unspecified),109%
3,Cc1ccc(NC(=O)c2cc(NCc3cc(O)ccc3O)ccc2O)cc1,86.6%
4,COc1ccc(C/C(C)=C(/c2ccc(OCCCN(C)C)cc2)c2ccc(OC(C)=O)cc2)cc1,63.8%
5,O=C(c1ccccc1)C(CN1CCCCC1)c1ccccc1 (stereo unspecified),-29.1% (active)
6,COc1ccc(/C=C2\SC(=Nc3ccccc3)NC2=O)cc1,-84.8% (active)
7,CC(=O)NCCCS(=O)(=O)O,113%
8,O=[N+]([O-])c1ccc(N=Nc2c(Cl)cc(O)cc2Cl)cc1,-11.7% (active)
9,CC[C@]12C=CCN3CC[C@]4(C(=C(C(=O)OC)C1)Nc1cc5c(cc14)[C@@H]1[C@H](O5)[C@@H](O)[C@@]4(CC)CC(C(=O)OC)=C5Nc6cc(O)ccc6[C@@]56CCN1C46)C32 (stereo partly specified),-51% (active)
10,COc1ccc(/C=C2/CCc3cc4ccc(OC)cc4[o+]c32)c(O)c1,97.1%
11,COc1ccc(CN2CCCC(C(=O)c3ccc(C(F)(F)F)cc3)C2)c(O)c1 (stereo unspecified),12.9%
12,CCCC(=O)Oc1ccc(/C(=C(\C)c2ccccc2)c2ccc(OCCN(CC)CC)cc2)cc1,62.4%
13,CCCCCCNC(=O)Oc1ccc(/C(=C(\C)c2ccc(Cl)cc2)c2ccc(OCCCN(C)C)cc2)cc1,92%
14,CN1CSC(=S)N(Cc2ccccc2)C1,7.55% (active)
15,CCCCCCN1C(=O)/C(=c2\sc3n(c2=O)C2C(NN=3)N(CC)C(=O)N2CC)c2ccccc21 (stereo unspecified),-10.2% (active)
16,COc1ccc(CCN2CCCN3C2=Nc2ccccc2S3(=O)=O)cc1,5.24% (active)
17,C#CC(F)(F)[C@]1(O)CC[C@H]2[C@@H]3CCC4=CC(=O)CCC4=C3[C@@H](c3ccc(C(C)=O)cc3)C[C@@]21C,81.3%
18,O=C(OC[C@@H]1CO1)c1cccc2c(=O)c3ccccc3[nH]c12,-52% (active)
19,c1ccc2cc(Cn3cc[n+](Cc4ccc5ccccc5c4)c3)ccc2c1,-23.7% (active)
20,CC1=C(NCCN2CCCC2)C(=O)c2c(OCc3ccc(F)c(Cl)c3)cccc2C1=O,67.1%
21,O=C(Nc1cccc2[nH]c(C(F)(F)F)nc12)c1cc(Cl)ccc1Cl,15.1%
22,Clc1ccc(-c2nnc(Cn3ccnc3)o2)cc1,104%
23,O=C(/C=C/c1cccc(Cl)c1)c1ccccc1,82.8% and 74.6%
24,COc1ccc(/C=C(\C#N)c2ccc([N+](=O)[O-])cc2)c2ccccc12,84.7%
25,COc1ccc(/C(C)=C(\c2ccc(OCCN3CCCCCC3)cc2)c2ccc(OC(=O)c3ccccc3)cc2)cc1,61.3%
26,Nc1ccccc1Nc1ccccc1,120% and 118%
